From PubChem BioAssay
Hits are enriched below; roughly 7% of the tested compounds scored in any of these assays.
DRD3 agonist: qHTS of D3 Dopamine Receptor Agonist: qHTS; D3R DiscoveRx beta-arrestin cells, luminescence, 90 min; max activation, %; actives 0.58% (n = 410,000); in the data active = max activation above about 30%; note: 0% is about no effect
Target sequence (P35462 whole entry, looked up): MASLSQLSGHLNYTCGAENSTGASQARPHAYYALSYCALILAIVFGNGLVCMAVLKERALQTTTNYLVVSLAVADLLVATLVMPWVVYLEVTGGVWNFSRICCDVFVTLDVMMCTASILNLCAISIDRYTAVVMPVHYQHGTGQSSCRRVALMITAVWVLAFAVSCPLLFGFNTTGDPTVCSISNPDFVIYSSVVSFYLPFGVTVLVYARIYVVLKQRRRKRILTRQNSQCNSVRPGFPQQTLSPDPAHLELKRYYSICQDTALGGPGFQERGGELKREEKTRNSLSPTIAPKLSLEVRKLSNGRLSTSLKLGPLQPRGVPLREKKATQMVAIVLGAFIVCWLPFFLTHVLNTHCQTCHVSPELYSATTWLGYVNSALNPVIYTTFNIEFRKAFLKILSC
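Agonist mode: compounds and dopamine controls were applied to plated cells for 90 min at 37 degrees C after an overnight attachment at 1500 cells/well. Luminescent read-out followed 30 - 60 minutes at room temperature with DiscoveRx detection reagent.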
ATXN2 expr inh: Primary qHTS for Inhibitors of ATXN expression. actives 0.72% (n = 360,000). Potency, µM (series often up to 57 µM), for the others: at the highest dose activity change, negative = inhibition, actives largely listed as inhibitors. AID 1745845, 2022. HEK-293 ATXN2-luciferase reporter, luminescence, 24 h; note: potency is the fitted concentration of half-maximal effect; % is set by controls: 0 for no effect and ±100 for the full control effect; nearly all actives have a fitted effect of over 55% in size
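ATXN2-luciferase reporter cells (luciferase flanked by upstream and downstream ATXN2 gene portions) were treated 24 h at 37 °C with compounds at up to 57 uM. SteadyGlo luminescence gave expression; GF-AFC fluorescence gave viability.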
S2 tox: Viability Counterscreen for Primary qHTS for Inhibitors of ATXN expression. Potency, µM (titrated, usually from 56.7 µM), actives largely listed as cytotoxic. S2 cells (HEK-293 line with an ATXN2-luciferase reporter) viability, CellTiter-Fluor protease fluorescence, 24 h. actives 0.49% (n = 400,000); note: potency is the fitted concentration of half-maximal effect; nearly all actives have a fitted effect of over 40% in size
IL1B secr inh: qHTS for Inhibitors of Inflammasome Signaling: IL-1-beta AlphaLISA Primary Screen | THP-1 LPS/ATP IL-1B secretion, AlphaLISA, 16 h; stronger effect = lower value | activity change, % at 57.5 µM | actives 4.7% (n = 360,000); in the data active = activity change below about -50%; inconclusive = mostly about -30% to -49%; note: % is set by controls: 0 for no effect and ±100 for the full control effect
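Secreted IL-1B measured by AlphaLISA bead assay after 16 h compound exposure of THP-1 cells; compounds (final up to 57.5 uM) added 1 h before LPS (250 ng/mL) and ATP (1.25 mM) stimulation; lower signal means less secretion.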
a7 integrin act: qHTS for Activators of Integrin-Mediated Alleviation for Muscular Dystrophy; alpha7betagal myoblasts, beta-gal FDG fluorescence, 48 h; AID 624291, 2012; actives 0.064% (n = 350,000); Potency, µM (series often up to 38.3 µM), for the others: at the highest dose activation, actives largely listed as activators;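 note: potency is the fitted concentration of half-maximal effect; 100% = response of the positive control SU9516; nearly all actives have a fitted effect of over 60% in size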
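Alpha7betagal+/- myoblasts (passage 13) were plated 16-24 hr, then exposed to compounds (1:260 dilution of DMSO stock) for 48 hours at 37C. After MPER lysis, β-galactosidase reporter activity was read as FDG fluorescence (ex 480/em 540) after 30 minutes.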
DRD3 antagonist: qHTS of D3 Dopamine Receptor Antagonist: qHTS; D(3) dopamine receptor (Homo sapiens), P35462; D3R cells, DiscoveRx beta-arrestin luminescence, antagonist mode; stronger effect = lower value; max response, negative = inhibition, %; actives 2.5% (n = 360,000); AID 652054, 2013; in the data active = max response below about -50%; inconclusive = no clear call, values can overlap the other calls; note: % is set by controls: 0 for no effect and ±100 for the full control effect
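Cells expressing the human receptor were seeded at 1500 cells/well, incubated overnight at 37 degrees C in 5% CO2, then exposed to library compounds with dopamine controls for 90 minutes at 37 degrees C before luminescent detection.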
The depositor's hits bear a star. Unless noted, calls come from the whole dose curve; as a rule, active = well fitted curve in the direction sought with a large enough effect; inconclusive = small, poorly fitted or top-dose-only effect, or another doubt; inactive = no such curve, though single readings can be large; an effect the other way counts as inactive or inconclusive.

What do the screens show for `O=C(NCCc1c[nH]c2ccccc12)OCCCCOC(=O)NCCc1c[nH]c2ccccc12`?
DRD3 agonist: 60*; ATXN2 expr inh: inconclusive; S2 tox: 18µM*; IL1B secr inh: -51*; a7 integrin act: -38%; DRD3 antagonist: 26

How did CCCOc1ccc(NC(N)=O)cc1OCCC do in these assays?
DRD3 agonist: 5; ATXN2 expr inh: 1%; S2 tox: inactive; IL1B secr inh: 12; a7 integrin act: -5%; DRD3 antagonist: 11

What do the screens show for `Cc1noc(/C=C/c2ccccc2F)c1S(=O)(=O)N1CCC(C(=O)NCC(C)c2ccccc2)CC1` (centres undefined)?
DRD3 agonist: 0

What do the screens show for `COc1ccc(Cc2nnc(NC(=O)CS(=O)(=O)c3ccc(C)cc3)s2)cc1OC`?
DRD3 agonist: -7; ATXN2 expr inh: -1%; S2 tox: inactive; IL1B secr inh: 11; a7 integrin act: 24%; DRD3 antagonist: 11

How did Cc1ccc2nc(C)c(C(=O)N/N=C/c3ccc(N4CCOCC4)cc3)cc2c1 do in these assays?
DRD3 agonist: 31*; ATXN2 expr inh: -6%; S2 tox: inactive; IL1B secr inh: 58; a7 integrin act: -3%; DRD3 antagonist: -6

Results for COC(CNC(=O)c1ccc(N2CCCC2=O)cc1)OC ?
DRD3 agonist: 1; ATXN2 expr inh: -6%; S2 tox: inactive; IL1B secr inh: -18; a7 integrin act: 21%; DRD3 antagonist: -51*

How did OC(c1cccc(Cl)c1)c1nc(-c2cc3ccccc3o2)cs1 (centres undefined) do in these assays?
DRD3 agonist: 0; ATXN2 expr inh: -6%; S2 tox: inactive; IL1B secr inh: -12; DRD3 antagonist: 24

How did O=C(CCCc1c[nH]c2ccccc12)NCCc1c[nH]c2ccccc12 do in these assays?
DRD3 agonist: -5; ATXN2 expr inh: inconclusive; S2 tox: inconclusive; IL1B secr inh: inconclusive; a7 integrin act: 22%; DRD3 antagonist: -19

Results for N#C/C(=C\c1ccc([N+](=O)[O-])cc1)c1ccccn1 ?
DRD3 agonist: -8; ATXN2 expr inh: 61%; S2 tox: inactive; IL1B secr inh: -73*; a7 integrin act: 0%; DRD3 antagonist: -17

What do the screens show for `CCN(C[C@H]1N[C@@](CC)(C(=O)OC)[C@H]2C(=O)N(Cc3ccccc3)C(=O)[C@@H]12)S(=O)(=O)c1ccc(F)cc1`?
DRD3 agonist: 5; ATXN2 expr inh: 6%; S2 tox: inactive; IL1B secr inh: -16; a7 integrin act: 4%; DRD3 antagonist: 33

How did Cc1ccc(CNC(=O)C2CCN(S(=O)(=O)N3CCCC3)CC2)cc1 do in these assays?
DRD3 agonist: 8; ATXN2 expr inh: -24%; S2 tox: inconclusive; IL1B secr inh: 0; a7 integrin act: -4%; DRD3 antagonist: 1

Results for COc1ccc(-c2noc(-c3nnn(-c4ccc(C(C)C)cc4)c3C)n2)cc1OC ?
DRD3 agonist: 36*

Results for CC1=C(c2ccc(C(C)C)cc2)S(=O)(=O)NC1=NCc1ccc(Cl)cc1 ?
DRD3 agonist: -11

Results for S=C(NCc1ccncc1)Nc1ccc(Br)cc1 ?
DRD3 agonist: -10; ATXN2 expr inh: -19%; S2 tox: inactive; IL1B secr inh: 23; a7 integrin act: -18%; DRD3 antagonist: -18

Results for COc1cccc(-c2nc(CS(=O)(=O)CC(=O)NCCCN3CCOCC3)c(C)o2)c1 ?
DRD3 agonist: 3; ATXN2 expr inh: 2%; S2 tox: inactive; IL1B secr inh: -77*; a7 integrin act: -3%; DRD3 antagonist: 15

What do the screens show for `Cc1cc(N/N=C/c2ccc(Cl)cc2Cl)nc(NCc2ccccc2)n1`?
DRD3 agonist: -4; ATXN2 expr inh: -13%; S2 tox: inactive; IL1B secr inh: 0; a7 integrin act: -48%; DRD3 antagonist: 10

Results for O=C(CN1CC[n+]2c(-c3ccccc3)csc21)c1ccc(Br)cc1 ?
DRD3 agonist: 1; S2 tox: inactive; IL1B secr inh: -54*; a7 integrin act: -29%; DRD3 antagonist: -11

What do the screens show for `O=C(CSc1nnc(-c2ccccc2Br)o1)N1CCc2ccccc2C1`?
DRD3 agonist: -1; ATXN2 expr inh: -11%; S2 tox: inactive; IL1B secr inh: -60*; a7 integrin act: -4%; DRD3 antagonist: -14

Results for CC1(C(=O)Nc2ccc(F)c(Cl)c2)Cc2c(-c3ccc(C(N)=O)cc3)ccnc2O1 (centres undefined) ?
DRD3 agonist: -2; ATXN2 expr inh: inconclusive; S2 tox: inconclusive; IL1B secr inh: -79*; DRD3 antagonist: 9

What do the screens show for `Cc1ccc(Cn2c(=N)n(CC(O)c3ccco3)c3ccccc32)cc1` (centres undefined)?
DRD3 agonist: -11; ATXN2 expr inh: -28%; S2 tox: inactive; IL1B secr inh: -74*; a7 integrin act: -56%; DRD3 antagonist: -9

Results for CCN1C(=O)[C@H]2[C@@H](c3ccc(C)cc3)N3C(=O)N(c4cccc(Br)c4)C(=O)[C@@]3(Cc3ccccc3)[C@H]2C1=O ?
DRD3 agonist: -30; ATXN2 expr inh: -7%; S2 tox: inactive; IL1B secr inh: -12; a7 integrin act: -20%; DRD3 antagonist: -15

What do the screens show for `CCC(=O)Nc1cccc(C2=NOC3(C2)C[C@H](C(N)=O)N(C(=O)Cc2ccc([N+](=O)[O-])cc2)C3)c1` (some centres undefined)?
DRD3 agonist: 16; ATXN2 expr inh: 9%; S2 tox: inactive; IL1B secr inh: 13; a7 integrin act: 1%; DRD3 antagonist: 5

What do the screens show for `CC(C)(C)OC(=O)NCCCC[C@@H](C(=O)N1CCN(C(=O)OC(C)(C)C)CC1)n1cc(CCC(=O)O)nn1`?
DRD3 agonist: 38*; ATXN2 expr inh: 1%; S2 tox: inactive; IL1B secr inh: 21; a7 integrin act: -6%; DRD3 antagonist: 12

Results for CCCCn1c(NCc2ccc3c(c2)OCO3)nc2ccccc21 ?
DRD3 agonist: -11; ATXN2 expr inh: -3%; S2 tox: inactive; IL1B secr inh: -51*; a7 integrin act: 6%; DRD3 antagonist: inconclusive

What do the screens show for `CCOc1ccc(C(=O)/C=C/c2ccccc2C(F)(F)F)cc1`?
DRD3 agonist: 2; ATXN2 expr inh: -1%; S2 tox: inactive; IL1B secr inh: 0; a7 integrin act: -16%; DRD3 antagonist: 12
